LYPLA1 counter: LYPLA1 (human) inhibition in PME1 counter-screen | O75608 | 320,000 tested, 0.16% active | inhibition, % at 5.9 µM | recombinant LYPLA1, FP-Rh probe fluorescence polarization;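 active = inhibition above the mean of all tested compounds plus 3 SD, set per campaign, cut at about 14% in these data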;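 also: inhibitors block serine hydrolase probe labeling of LYPLA1 so polarization falls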
PME-1 primary: blocks human protein phosphatase methylesterase 1 | 320,000 tested, 0.53% active | recombinant PME-1, FP-Rh probe fluorescence polarization | Q9Y570 | AID 2130 | inhibition, % at 5.9 µM;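 active = inhibition above the campaign mean of all compounds plus 3 SD, cut at about 26% in these data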;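 also: competitive labeling of PME-1 active site by serine hydrolase directed probe; inhibitors block probe labeling so polarization falls and inhibition rises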
GSTO1 counter: GSTO1 inhibition, counter-screen for RBBP9 inhibitors; recombinant GSTO1, activity-based probe fluorescence polarization; inhibition, % at 5.96 µM; 300,000 tested, 1.1% active;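 active = inhibition above the campaign mean inhibition plus 3 SD, cut at about 35% in these data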
Target sequence (P78417 whole entry, looked up): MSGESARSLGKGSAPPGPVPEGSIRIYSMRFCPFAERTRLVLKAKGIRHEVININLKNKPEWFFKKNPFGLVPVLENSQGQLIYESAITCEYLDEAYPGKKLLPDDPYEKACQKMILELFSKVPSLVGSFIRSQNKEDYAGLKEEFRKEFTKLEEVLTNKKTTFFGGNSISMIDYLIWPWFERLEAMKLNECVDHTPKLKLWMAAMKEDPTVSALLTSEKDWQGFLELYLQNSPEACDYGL
LYPLA2 inh: blocks human lysophospholipase 2, a PME1 counter-screen; recombinant LYPLA2, FP-Rh probe fluorescence polarization; inhibition, % at 5.9 µM; 320,000 tested, 0.38% active; O95372;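 active = inhibition above the screen-wide mean plus 3 SD, limit set per campaign, cut at about 26% in these data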
Target sequence (O95372 whole entry, looked up): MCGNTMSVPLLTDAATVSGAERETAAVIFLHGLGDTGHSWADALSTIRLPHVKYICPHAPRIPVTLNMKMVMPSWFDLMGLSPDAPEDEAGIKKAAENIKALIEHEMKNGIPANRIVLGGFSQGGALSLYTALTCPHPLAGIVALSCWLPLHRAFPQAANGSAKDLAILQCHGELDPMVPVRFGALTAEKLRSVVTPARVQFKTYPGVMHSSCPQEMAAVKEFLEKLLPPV
Fam108B counter: blocks mouse Fam108B hydrolase in RBBP9 counter-screen | recombinant Fam108B, FP-Rh probe fluorescence polarization | inhibition, % at 9.51 µM | 300,000 tested, 0.33% active;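 active = inhibition above the screen mean inhibition plus 3 SD, computed separately per campaign, cut at about 18% in these data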;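 also: inhibitors lower polarization as less probe binds the enzyme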
PAD4 FP inh: blocks human protein arginine deiminase 4; recombinant PAD4, RCA probe fluorescence polarization; inhibition, % at 6.36 µM; 330,000 tested, 0.41% active; AID 485272; Q9UM07;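 active = percent inhibition above a cutoff equal to the mean of all tested compounds plus 3 SD, cut at about 15% in these data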
GSTO1 inh conf: confirmation of human GSTO1 inhibitors. shares compounds with GSTO1 counter. recombinant GSTO1, probe fluorescence polarization. inhibition, % at 5.96 µM. 2,400 tested, 54% active. AID 2176;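 active = inhibition above the primary screen's cutoff, its mean inhibition plus 3 SD, cut at about 35% in these data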;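 also: loss of polarization as inhibitors block binding of rhodamine sulfonate ester activity probe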
GSTO1 ABPP inh: blocks recombinant human glutathione S-transferase omega 1. 130 tested, 30% active. recombinant GSTO1, gel ABPP SE-Rh probe fluorescence. AID 463110. inhibition, % at 1 µM. shares compounds with GSTO1 counter;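 active = inhibition of the enzyme GSTO1 above about 75%, limit read from the data; inactive = inhibition below that limit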
Numbers stand for hits; – = inactive; · = not tested or not shown. Compounds with a hit are over-represented: about 1.8% of the library has one in this group of screens.

SMILES | LYPLA1 counter | PME-1 primary | GSTO1 counter | LYPLA2 inh | Fam108B counter | PAD4 FP inh | GSTO1 inh conf | others
O=C(Nc1ccc(-c2ccc(N3CCCCC3)nn2)cc1)c1ccco1 | – | – | – | – | – | – | ·
CCOC(=O)NC1(NC2CCCCC2)Oc2ccccc2O1 | – | – | 52 | – | – | – | –
Cc1ccc2c(c1)CCCN2S(=O)(=O)c1cccc(C(=O)Nc2ccccc2C(=O)O)c1 | – | – | – | – | – | – | ·
C=CCOc1ccccc1CN(C(=O)CCl)c1ccc2c(c1)OCO2 | – | – | 95 | – | – | – | 86 | GSTO1 ABPP inh=75
COC(=O)C(N)Cc1ccc(O)c(O)c1 (centres undefined) | – | – | 90 | – | – | – | –
N#CCCn1nc(-c2ccccc2)cc1Nc1ccccc1NC(=O)c1cccs1 | – | – | – | – | – | – | ·
N#CC(c1ccc(=O)[nH]n1)c1ccc(Cl)cc1Cl (centres undefined) | – | – | – | – | – | – | ·
Cc1nn(-c2ccccc2)c2c1C(c1ccco1)C(C#N)=C(N)O2 (centres undefined) | – | – | 41 | – | – | – | –
Cc1ccc(/C=C2\SC(=S)N(CCC(=O)NNC(=O)c3cccnc3)C2=O)cc1 | – | – | 39 | – | – | – | –
Cc1ccc(S(=O)(=O)N(C(=O)c2ccncc2)c2ccc(OC(=O)c3ccncc3)c3ccccc23)c(C)c1 | – | – | 55 | – | – | – | –
CCCCN1C(=O)N(c2ccccc2Cl)C(C)(O)CC1(C)C (centres undefined) | – | – | – | – | – | – | ·
CC1(C)CC(=O)C2=C(C1)N(C1CCCCC1)C(=O)C2(O)C(F)(F)F (centres undefined) | – | – | 65 | – | – | – | –
CCOC(=O)NC1(NCC(C)C)Oc2ccccc2O1 | – | – | 48 | – | – | – | –
N#CC(C#N)=c1ccc2c(c1)NC1(CCCCC1)N=2 | – | – | 68 | – | – | – | 50
COC(=O)c1cccc(N2CCCC2=O)c1 | – | – | – | – | – | – | ·
CC(=O)c1ccc(N2Cc3ccccc3/C2=N\C(=O)Nc2ccccc2)cc1 | – | – | – | – | – | – | ·
Cc1ccc(NC(=O)CN2C(=O)S/C(=C\c3cc(C)n(C)c3C)C2=O)cc1 | – | – | – | – | – | – | ·
COc1ccc(NC(=O)CCN2CCN(S(=O)(=O)c3ccc(Br)cc3)CC2)cc1 | – | – | 71 | – | – | – | –
COc1ccc(O)c(C(=O)C2c3ccccc3C(=O)N2c2ccc(C)cc2)c1 (centres undefined) | – | – | 62 | – | – | – | –
CCOc1ccc(CC2c3cc(OCC)c(OCC)cc3CCN2C(=O)CN2CCN(C)CC2)cc1OCC (centres undefined) | – | – | – | – | – | – | ·
Cc1ccccc1NC(=O)Cc1nc(CCl)cs1 | – | – | 93 | – | – | – | 95 | GSTO1 ABPP inh=–
CCn1c(C)nc2cc(C(=O)N/N=C/c3cccc(O)c3O)ccc21 | – | – | 45 | – | – | – | –
CC(C(=O)NC1(C#N)CCCCC1)N(C)CC(=O)Nc1ccc(Cl)c(Cl)c1 (centres undefined) | – | – | · | – | · | – | ·
Cc1nc(C)c(-c2csc(N)n2)s1 | – | – | 39 | – | – | – | –
CC(=O)c1cccc(NS(=O)(=O)c2csc(C(N)=O)c2)c1 | – | – | – | – | – | – | ·
SMILES | LYPLA1 counter | PME-1 primary | GSTO1 counter | LYPLA2 inh | Fam108B counter | PAD4 FP inh | GSTO1 inh conf | others
COc1ccc([C@H]2CC(=O)C=C(c3ccc4c(c3)OCCO4)C2)cc1 | – | – | · | – | · | – | ·
Cc1cc(=O)[nH]c(NCCO)n1 | – | – | – | – | – | – | ·
COc1ccccc1CNc1ccc(N2CCCCC2)cc1 | – | – | 51 | – | – | – | –
CCC(C)c1ccc(S(=O)(=O)N2CCN(c3ccccn3)CC2)cc1 (centres undefined) | – | – | – | – | – | – | ·
CC(C)NC(=O)CCCc1c[nH]c2ccccc12 | – | – | – | – | – | – | ·
CCN(CC(=O)Nc1c(F)cccc1F)C(=O)/C=C/c1ccc2ccccc2n1 | – | – | 62 | – | – | – | –
O=C(CCl)N1c2ccccc2CCc2ccccc21 | – | – | 69 | – | – | – | 85 | GSTO1 ABPP inh=–
C=CCN1C=C2C(=O)C(C)(OC(=O)CCC(=O)OC)C(=O)C(Br)=C2C=C1c1ccc(OC)cc1 (centres undefined) | – | – | 61 | – | – | – | 69
COc1ccccc1CNCC(c1ccccc1)c1ccccc1 | – | – | – | – | – | – | ·
CN(Cc1nc(-c2ccccn2)no1)S(=O)(=O)c1ccccc1 | – | – | – | – | – | – | ·
C=CCN(Cc1ccc(OC)c(OC)c1)C(=O)c1cc2cc(F)ccc2[nH]1 | – | – | – | – | – | – | ·
O=C(NCC(=O)N1CCN(c2ccccn2)CC1)c1ccc(Br)o1 | – | – | – | – | – | – | ·
CC1=CC(C)(C)Nc2ccc(C)cc21 | – | – | – | – | – | – | ·
O=C(/C=C/c1ccc(O)cc1)c1c(O)cc(O)cc1O | – | – | – | – | – | – | ·
CC(C(=O)OCC(=O)Nc1cccc(S(=O)(=O)N2CCOCC2)c1)N1C(=O)c2ccccc2C1=O (centres undefined) | – | – | 39 | – | – | – | –
COc1cc2c(cc1OC)CN(CC(=O)Nc1ccc(C)c(C)c1)CC2 | – | – | – | – | – | – | ·
O=[N+]([O-])c1cccc(C=Nc2cccc3ccccc23)c1O | – | – | 41 | – | – | – | –
O=c1cnnc(Nc2ccc(F)cc2)[nH]1 | – | – | – | – | – | – | ·
O=C1CC(c2ccc(O)cc2)Oc2cc(O)cc(O)c21 (centres undefined) | – | – | – | – | – | – | ·
CC(C)=C1C(=O)NN(c2ccc(C)c(Cl)c2)C1=O | – | – | 44 | – | – | – | –
COC(=O)C(C(C)=O)C1=C/C(=N\S(=O)(=O)c2ccc(C)cc2)c2ccccc2C1=O (centres undefined) | – | – | 49 | – | – | – | –
COc1cccc(CCc2nnc(CCC(=O)N(C)C3CC(C)(C)NC(C)(C)C3)o2)c1 | – | – | – | – | – | – | ·
O=[N+]([O-])c1ccc(O)c2ncccc12 | – | – | 45 | – | – | – | –
O=C(CCl)NC1(C(F)(F)F)C(=O)Nc2c1c(=O)[nH]c(=O)n2-c1ccccc1 (centres undefined) | – | – | 67 | – | – | – | 71
O=C1/C(=C\c2ccco2)SC(=S)N1C1CCCCC1 | – | – | – | – | – | – | ·
COC(=O)c1ccc(NC(=O)CSc2nnc(COc3ccccc3)n2C)cc1 | – | – | – | – | – | – | ·
O=C(N/N=C/c1ccc([N+](=O)[O-])o1)c1ccc(NS(=O)(=O)c2cccs2)cc1 | – | – | 55 | – | – | – | –

Screens: PubChem, The Scripps Research Institute Molecular Screening Center
